Results published in PubChem BioAssay (NCI).
About 83,000 compounds went through this panel and 20% of them were active in at least one assay; those are over-represented in the sample as a whole.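 Step 1: grow cells in 96-well plates. Step 2: add test compound at a single concentration. Step 3: incubate 48 h. Step 4: record percent growth.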 Unmarked numbers belong to inactive results. Active and inactive are the calls of the source. How the source made its calls: active means growth percent below 10; inactive means the rest.

Legend:
Assay in all cases: NCI-60 one-dose screen, 48 h (100 = growth as untreated, 0 = no growth, -100 = all killed)
Conditions in all cases: 10 µM unless noted
HCT-15 colon = tested on: HCT-15 colon
HT29 colon = tested on: HT29 colon
SNB-75 CNS = tested on: SNB-75 CNS
SNB-19 CNS = tested on: SNB-19 CNS
U251 CNS = tested on: U251 CNS
PC-3 prostate = tested on: PC-3 prostate
UACC-62 melanoma = tested on: UACC-62 melanoma
LOX IMVI melanoma = tested on: LOX IMVI melanoma
SK-MEL-28 melanoma = tested on: SK-MEL-28 melanoma
SK-MEL-5 melanoma = tested on: SK-MEL-5 melanoma

Row | Compound | growth (HCT-15 colon) | growth (HT29 colon) | growth (SNB-75 CNS) | growth (SNB-19 CNS) | growth (U251 CNS) | growth (PC-3 prostate) | growth (UACC-62 melanoma) | growth (LOX IMVI melanoma) | growth (SK-MEL-28 melanoma) | growth (SK-MEL-5 melanoma)
1 | S=c1sc2c(Cl)nc(-c3cccnc3)nc2n1-c1ccccc1 | -32.6% (active) | -53.8% (active) | 57.1% | 25.2% | 7.95% (active) | 1.75% (active) | -10.2% (active) | -52% (active) | -58.2% (active) | 
2 | C=CCc1c(O)c(C(=O)/C=C/c2ccccc2)c(OC)c2ccoc12 | 39.6% | 27.9% | 72.9% | 46.6% | 26.8% | 33.9% | 41.3% | 35.2% | 64.6% | 
3 | O=S(=O)(NCCCNc1nccc(-c2c(-c3ccc(F)c(O)c3)nc3sccn23)n1)c1ccccc1 | 68.5% | 51% | 105% | 104% | 90.2% | 61.5% | 5.45% (active) | 18% | 24.1% | 
4 | C#CCOc1cccc(Nc2ncnc3ccc(NC(=O)C=C)cc23)c1 | 42.9% | 30.7% | 26.6% | 48.2% | 45.6% | 48.5% | 51% | 41.1% | 77.8% | 
5 | CN(C)c1ccc(C(=O)OCCCCCCl)cc1 | 100% | 99.1% | 78.4% | 95.6% | 99.7% | 87.1% | 94.5% | 102% | 103% | 
6 | CCOc1ccccc1Cn1ccnc1CCc1c(Cl)c(O)cc(O)c1C(=O)OC | 104% | 94.8% | 88.2% | 92.4% | 97.5% | 86.9% |  | 89.2% | 96.6% | 
7 | [O-]/[N+](=C\c1ccc(-n2cc(Cc3ccccc3Cc3cn(-c4ccc(/C=[N+](/[O-])c5ccccc5)cc4)nn3)nn2)cc1)c1ccccc1 | 98.8% | 101% | 91.9% | 96.7% | 107% | 103% | 94.7% | 87.9% | 110% | 
8 | C=CC[Se]C(=O)Cc1c(C)n(C(=O)c2ccc(Cl)cc2)c2ccc(OC)cc12 | 6.96% (active) | 9.35% (active) | -68.6% (active) | -46% (active) | -58.7% (active) | -36% (active) | -66.1% (active) | 7.91% (active) | -16% (active) | 
9 | Cc1ccc(CNc2ccc3nc(CCC4CCCCC4)[nH]c3c2)cc1 | 12.7% | 9.91% (active) | 79.7% | 58.4% | 29.8% | 38.5% | 32.9% | 50.1% | 38.5% | 
10 | COc1cc(C2c3cc(OC(C)=O)c(OC)cc3CC3C(=O)OCC32)ccc1OC(C)=O (stereo not given) | 104% | 97.6% | 94.5% | 116% | 92.6% | 68.3% | 103% | 103% | 122% | 
11 | N#CC1=C(c2ccccc2)Nc2c(c(-c3ccc(Cl)cc3)nn2-c2ccccc2)C12C(=O)Nc1ccc(Cl)cc12 (stereo not given) | 61.8% | 47.8% | 6.22% (active) | 70.5% | 64% | 51% |  | 77.5% | 90.8% | 87.5%
12 | CC(=O)O[C@H]1CC2CCC3C(CC[C@@]4(C)C3C[C@H]([N+]3(C)CCCCC3)[C@@H]4OC(C)=O)[C@@]2(C)C[C@@H]1N1CCCCC1 (stereo not given in full) | 118% | 105% | 99.6% | 100% | 90.8% | 92.8% | 92.6% | 95.2% | 108% | 
13 | COc1ccc(-c2nc3cc(C(=O)NCc4ccccc4)ccc3n2C2CCCCC2)cc1 | 10% | 28.1% | 64.3% | 98.2% | 68.2% | 85.3% | 91% | 53.9% |  | 
14 | Cc1ccccc1/C=C/C(=O)c1cccc(OCCCOc2cccc(C(=O)/C=C/c3ccccc3C)c2)c1 | 87.2% [3 µM] | 79.6% [3 µM] | 86.1% [3 µM] | 97.1% [3 µM] | 76.1% [3 µM] | 88.8% [3 µM] | 80.2% [3 µM] | 67.5% [3 µM] | 112% [3 µM] | 
15 | O=C(Nn1c2c(sc1=NC1CC1)C(=O)c1ccccc1C2=O)c1cc2ccc1CCc1ccc(cc1)CC2 | 2.79% (active) | 108% | -10.4% (active) | 33.7% | 32.6% | 30.7% | -12.4% (active) | 0.512% (active) | 40.2% | 
16 | CSc1nc(N)c(NS(=O)(=O)c2ccc(C(C)=O)cc2)c(=O)[nH]1 | 98.4% | 103% | 87.6% | 107% | 112% | 102% |  | 101% | 104% | 97.5%
17 | O=S(=O)(NCCNc1nccc(-c2c(-c3ccc(F)c(O)c3)nc3occn23)n1)c1ccc(Cl)cc1 | 98.9% | 92.3% | 85.2% | 101% | 93.9% | 79.8% |  | 45.5% | 40.1% | 60.9%
18 | CCOC(=O)Cc1cnc(N/N=C(\C)c2cc3ccccc3o2)s1 | 105% | 85.5% | 105% | 95% | 91.3% | 78% | 86.3% | 86% | 110% | 
19 | CCSc1nc2scc(C)c2c(=O)[nH]1 | 104% | 105% | 90.2% | 96.5% | 97.1% | 98.7% | 94.1% | 99.7% | 105% | 
20 | CC(=O)N1N=C(c2ccc(C(F)(F)F)c(F)c2)CC1c1[nH]c(C)c(C(=O)NCC(F)(F)F)c1C (stereo not given) | 95.3% | 78.5% | -8.37% (active) | 47.9% | 78.8% | 70.8% | 87.7% | 71.5% | 69.8% | 
21 | COc1cc(OC)c(/C=C/C(=O)c2c(OC)cccc2OC)c(OC)c1 | 15.7% | 0.507% (active) | 10.6% | 19.3% | 5.71% (active) | 11.6% | -20.6% (active) | -4.2% (active) | 13.2% | 
22 | CC(=O)Oc1ccc(C)cc1C | 100% | 105% | 70.3% | 103% | 103% | 97% | 105% | 97.1% | 107% | 
23 | COc1cc2c(c(OC)c1OC)CCC(c1cccc(C(=O)Nc3cccc(Cl)c3)c1)O2 (stereo not given) | 75.2% | 63.6% | 63.7% |  | 72.4% | 34% | 53.4% | 65.2% | 78.1% | 63%
24 | C=C1C(=O)O[C@H]2[C@H]1CC/C(COC(=O)NCc1ccc(Cn3c(=O)sn(CCCCC)c3=O)cc1)=C\CC[C@@]1(C)O[C@@H]21 | 16.8% | -33.4% (active) | 74.4% |  | 52% | 46.4% | 46.5% | -11.6% (active) | 47% | 91.6%
25 | COc1ccc(NC2=C(I)C(=O)c3ncccc3C2=O)cc1 | -40.2% (active) | 11.5% | -93.1% (active) |  | -47.7% (active) | 12.3% | -71.2% (active) | -58.6% (active) | 20.5% | -94.6% (active)
26 | C=C1C(=O)O[C@H]2[C@H]1CC/C(COC(=O)C(=O)c1cn(C)c3ccc(Cl)cc13)=C\CC[C@@]1(C)O[C@@H]21 | -62.8% (active) | -71.3% (active) | -98.3% (active) |  | -95.3% (active) | -70.5% (active) |  | -84.5% (active) | -64.6% (active) | -100% (active)
27 | CCN(CC)S(=O)(=O)c1ccc(S(=O)(=O)N2CCC[C@@H](C(=O)N3CCN(c4nc(C(C)C)no4)CC3)C2)cc1 | 92.2% | 87.8% | 56.4% |  | 85.3% | 76.2% | 59.7% | 54% | 91% | 
28 | NC(=O)CSc1oc(-c2ccccc2)nc1S(=O)(=O)c1ccc(Br)cc1 | 90.6% | 50.2% | 9.67% (active) |  | 54.6% | 77.9% | 49.5% | 94.3% | 87.7% | 55.7%
29 | OCCn1cc(-c2nc(-c3c[nH]c4ncccc34)cs2)c2cc(F)ccc21 | 41.6% | 46.8% | 72.5% |  | 62.9% | 48.7% |  | 65.5% | 89.8% | 
